This experiment is described as follows: HepG2 liver cancer cell viability effects, profiling panel, resazurin fluorescence, 24 h, PK04 Diversity Set (AID 1172). Note: test concentration not given here. The conditions noted are these: higher = more signal. A general note: The colour change of resazurin is a common sign of viable cells or microbes.
Take `O=C1C2C=CC(C(O)Cc3ccccc3)N(n3cnnc3)C2C(=O)N1Cc1ccccc1` (stereo unspecified): the z-score is -0.957.

Turning to `Cc1ccc(S[C@]2(C(=O)NCCCN(C)C)CC(=O)N(Cc3ccccc3C(F)(F)F)[C@@H]2c2ccc(CO)cc2)cc1`, the z-score is -0.758. To `COc1cc(C(O)C2C=CC3C(=O)NC(=O)C3N2Nc2ccccn2)cc(OC)c1OC` (stereo unspecified) belongs -0.927; to `C=CCNC(=O)[C@H]1[C@@H]2C(=O)O[C@@H](c3ccccc3)[C@@H](c3ccccc3)N2[C@@H](c2ccccc2OCCO)[C@]12C(=O)Nc1ccc(C#CCC(C(=O)OC)C(=O)OC)cc12`, 0.57; to `COCCOC(=O)N1C(=O)[C@@]2(c3cc(C#CCNC(N)=O)ccc31)[C@H](C(=O)N1CCN(c3ncccn3)CC1)[C@H]1C(=O)O[C@H](c3ccccc3)[C@H](c3ccccc3)N1[C@@H]2c1ccc(OCCO)cc1`, -0.488.

In the case of `CCOC(=O)C[C@H]1[C@H](OC(=O)c2ccc(C(=O)c3ccccc3)cc2)[C@@H](NC(=O)c2ccc3ccccc3c2)c2cc(OCCCO)ccc2N1C(=O)Cc1ccc(OC)cc1`, the z-score was -0.0265. To `C[C@H]1NC(=O)[C@@]23C(=O)N[C@@H](Cc4ccccc4)C2[C@H](C)[C@@]2(C)O[C@H]2C3/C=C/C/C=C\CNC(=O)[C@@H]2CCCN2C1=O` (stereo partly specified) belongs 0.23; to `C=C(CCCC)/C(=C/C[C@@H](OC(=O)c1ccncc1)c1ccc(OCCO)cc1)c1cc(C(=O)OC)ccc1OC`, 0.691; to `CN1C(=O)C2C=CC(C(O)c3ccc([N+](=O)[O-])cc3)N(N3CCCCC3)C2C1=O` (stereo unspecified), -0.777. With `CC(C)C(=C=CC[C@H](O)c1ccc(OCCO)cc1)CCO` the figure was 0.933; with `C[C@H]1C2[C@H](Cc3ccccc3)NC(=O)[C@]23C(=O)N[C@H](Cc2ccccc2)C(=O)N2CCC[C@H]2C(=O)NC/C=C\C/C=C/C3[C@@H]2O[C@]12C` (stereo partly specified), 0.696. Consider `CN(C)CCCCCCNC(=O)[C@H]1C[C@H]2C(=O)N[C@@H](CCCCN)C(=O)N2[C@H]1c1cccc(OCCO)c1`, for which the z-score was -0.0616. With `C=CCC(OC(C)=O)[C@@H]1[C@@H](N(Cc2cc3ccccc3o2)C(=O)c2cccc3ccccc23)c2cc(OCCCO)ccc2N1C(=O)c1ccc(-c2ccccc2)cc1` (stereo partly specified) the figure was -1.11.

Consider `COC(=O)[C@@]1(Cc2ccc(OC)cc2)[C@H]2c3cc(C(=O)N4CCCC4)n(Cc4ccc(O)c(OC)c4)c3C[C@H]2CN1C(=O)c1ccccc1`, for which the z-score is -1.76.

On to `COC(=O)[C@@]1(Cc2ccc(OC)cc2)[C@H]2c3cc(C(=O)N4CCCC4)n(Cc4ccc(C)c(F)c4F)c3C[C@H]2CN1C(=O)c1ccccc1`, for which the z-score was 0.273. To `C=CCOC(=O)[C@H]1[C@@H]2C(=O)O[C@@H](c3ccccc3)[C@@H](c3ccccc3)N2[C@@H](c2ccc(OCCOC(=O)[C@@H]3C[C@@H]4C(=O)N[C@@H](CCCCNC(C)=O)C(=O)N4[C@@H]3c3ccc(O)cc3)cc2)[C@]12C(=O)Nc1ccccc12` belongs -0.707; to `COC(=O)[C@@]1(Cc2ccc(OC)cc2)[C@H]2c3cc(C(=O)N(C)C)n(Cc4ccc(S(C)(=O)=O)cc4)c3C[C@H]2CN1C(=O)c1ccccc1`, 0.0042; to `CC(C)=CCN[C@H](CO)c1ccccc1`, -0.347. For `COC(=O)[C@@]1(Cc2ccc(F)cc2)[C@H]2c3cc(C(=O)N4CCCC4)n(Cc4ccc(S(C)(=O)=O)cc4)c3C[C@H]2CN1C(=O)c1ccccc1`, the z-score was -0.608. To `COc1ccc(C#Cc2ccc3c(c2)[C@]2(C(=O)N3)[C@H](C(=O)Nc3nc4ccccc4s3)[C@H]3C(=O)O[C@H](c4ccccc4)[C@H](c4ccccc4)N3[C@@H]2c2ccc(O)cc2)cc1` belongs 1.2; to `[N-]=[N+]=Nc1ccccc1[C@H]1OC(c2ccc(OCCCO)cc2)=N[C@@]1(CCS(=O)(=O)c1ccccc1)C(N)=O`, -0.183. With `CC(C)c1ccc(NN2C(C(O)c3ccc(B(O)O)cc3)C=CC3C(=O)N(c4ccccc4)C(=O)C32)cc1` (stereo unspecified) the figure was -1.18. On to `COC(=O)[C@@]1(Cc2ccc(F)cc2)[C@H]2c3cc(C(=O)N(C)C)n(Cc4ccccc4)c3C[C@H]2CN1C(=O)c1ccccc1`, for which the z-score is -1.49. With `[N-]=[N+]=Nc1ccccc1[C@@H]1OC(c2ccc(OCCCO)cc2)=N[C@]1(Cc1ccccc1)C(=O)N1CCOCC1` the figure was -0.601; with `CN(C)C(=O)[C@]1(Cc2ccccc2N=[N+]=[N-])N=C(c2ccc(OCCCO)cc2)O[C@@H]1c1ccccc1N=[N+]=[N-]`, -1.08; with `CC(C)NC(=O)[C@@]1(c2ccc([N+](=O)[O-])cc2)CC(=O)N(C2CCCCC2)[C@@H]1c1ccc(CO)cc1I`, -0.752.
